Results reported in PubChem BioAssay (NCATS).
Records with an inconclusive call do not appear. Activity calls are given as the source filed them. Calls come from the whole dose curve; as a rule, active = well fitted curve in the direction sought with a large enough effect; inconclusive = small, poorly fitted or top-dose-only effect, or effect the other way, or another doubt; inactive = no such curve, though single readings can be large or run the other way.

assay: Cytotoxicity qHTS for assessment of Hepg2 cells membrane integrity screened against the NCATS CANVASS Library (AID 1347387); conditions: HepG2 LDH release (CytoTox-ONE) fluorescence, 5 h; series mostly up to 46.1 µM; cytotoxicity (LDH release): at the top concentration
From the text: Natural products and their derivatives continue to be wellsprings of nascent therapeutic potential. However, many laboratories have limited resources for biological evaluation, leaving their previously isolated or synthesized compounds largely or completely untested. To address this issue, the Canvass library of natural products was assembled (https://tripod.nih.gov/canvass), in collaboration with academic and industry researchers, for quantitative high-throughput screening (qHTS) across a diverse set of cell-based and biochemical assays. The pure (>85% purity by liquid chromatography/mass spectrometry [LC/MS]) Canvass library of 346 natural products were submitted by 45 academic laboratories and companies around the world. We collected pure natural products to circumvent deconvolution and structure elucidation due to time and resource limitations. The library was formatted into 1536-well plates and evaluated in 50 qHTS (in an 11-pnt concentration series) bioassays with broad scope of disease-relevant mechanisms. The resulting data set from 50 different assays was then systematically analyzed to identify overall trends and specific natural products with interesting biological activities. Reported herein are the results of each individual qHTS and their corresponding assay protocol. The membrane integrity assay is a fluorometric method for estimating the number of nonviable cells. The assay measures the release of lactate dehydrogenase (LDH) from cells with a damaged cellular membrane. The amount of fluorescence is proportional to the number of lysed cells. National Center for Advancing Translational Sciences (NCATS), Rockville, MD National Institute of Health (NIH), Bethesda, Maryland
Membrane Integrity-screen protocol: 1. In black solid-bottom 1536 well plates, 5 uL of HepG2 cell suspension was dispensed using the Multidrop Combi (Thermo Fisher Scientific) at a final concentration of 2000 cells / well (columns 2-48). 2. The assay plates were incubated overnight at 37C, 5% CO2 to allow the cells to acclimate and attach. 3. 23 nL of compounds (in DMSO), vehicle control (DMSO) or control compound were pin transferred into the assay plates using the Kalypsis pin tool (Wako USA) equipped with a 1536 well pin heads, resulting in final concentration of 0.59 nM - 46 uM. 4. The assay plates were further incubated for 5 hr at 37C, 5% CO2. 5. 5 uL of CytoTox-ONE Membrane Integrity Assay reagent was added to the plates using the BioRAPTR dispenser followed by a 10 min room temperature incubation. 6. The fluorescence signal was measured using the EnVision plate reader (PerkinElmer) using a 560 nm excitation and 590 nm emission filters.

| Structure (SMILES) | cytotoxicity (LDH release) |
| --- | --- |
| COc1ccc2c(c1)[nH]c1c(C)nccc12 | -1.2 [at 91.4 µM] (inactive) |
| CCN1C[C@]2(C)CC[C@H](O)[C@]34C1C(C[C@H]23)[C@@]12CC[C@H](CC14)[C@](O)(COC(=O)c1ccc(OC)c(OC)c1)[C@H]2O (stereo not given in full) | 2.28 (inactive) |
| NCCc1ccccc1 | 1.1 (inactive) |
| CO[C@H](c1ccccc1)[C@H]1NC(=O)C(C)NC(=O)C(C[C@@H](C)CO)N(C)C(=O)[C@@H](C(O)c2cn(C(C)(C)C3CO3)c3ccccc23)NC(=O)C(C(C)C=C(C)C)NC(=O)C(CC(C)C)N(C)C(=O)C(C(C)C)NC1=O (stereo not given in full) | -1.04 [at 27.5 µM] (inactive) |
| CCCC[C@@H]1CC[C@H]2CCCC(CCC)N12 (stereo not given in full) | 0.304 (inactive) |
| CNCCc1c[nH]c2ccccc12 | 1.02 (inactive) |
| COc1ccc(C23Oc4cc(OC)cc(OC)c4[C@](O)([C@H](c4ccccc4)C2C(=O)NCCCCNC(=O)c2ccccc2)[C@@H]3O)cc1 (stereo not given in full) | 0.695 (inactive) |
| CO[C@@H](/C=C/CC/C=C/C(=O)O)[C@@H](O)[C@H](C)[C@@H](O)/C(C)=C/[C@H](C)C(=O)CCCC1CC(=O)NC(=O)C1 | 1.66 (inactive) |
| C=C1[C@@H](C)[C@H]2[C@H](Cc3ccccc3)NC(=O)[C@]23OC(=O)/C=C/[C@H](O)CCC[C@@H](C)C/C=C/[C@H]3[C@@H]1O | 0.79 (inactive) |
| CCC[C@H]1CC[C@H]2[C@H](C)CCC[C@H]2N1 | -0.876 (inactive) |
| C[C@]12CC(O)C3[C@@H](CCC4C[C@@H](O)CC[C@@]43CO)[C@@]1(O)CCC2C1=CC(=O)OC1 (stereo not given in full) | -1.42 (inactive) |
| CC[C@@H]1CN2CC[C@@]3(O)C(=Nc4cccc(OC)c43)[C@@H]2C[C@@H]1/C(=C\OC)C(=O)OC | 0.828 (inactive) |
| CN(C)Cc1c[nH]c2ccccc12 | -0.473 (inactive) |
| O=C(c1ccccc1O)c1[nH]c(Cl)c(Cl)c1-n1c(C(=O)c2ccccc2O)cc(Cl)c1Cl | 0.385 (inactive) |
| CNCCc1ccccc1 | -0.952 (inactive) |
| CC[N@@+]1([O-])C[C@]2(C)CC[C@@H](O)[C@@]34C5C[C@H]6CC[C@@]5(C(C[C@H]23)C41)[C@H](O)[C@@]6(O)CO (stereo not given in full) | -0.654 (inactive) |
| COC(=O)C1=C2Nc3ccccc3[C@@]23CCN2CC(C(C)=O)C1C[C@H]23 (stereo not given in full) | 1.3 (inactive) |
| CC1=CC(=O)C2=C(C)C[C@H](O)[C@@H]3[C@H](OC(=O)[C@@H]3C)[C@@H]12 | 0.156 (inactive) |
| CC=C1CN(C=O)[C@H]2C[C@@H]1[C@@H](C(=O)OC)[C@@]13CCOC21Nc1ccccc13 (stereo not given in full) | 4.49 (inactive) |
| CCN1C[C@]2(C)CC[C@@H](O)[C@]34C1[C@H](C[C@H]23)C12CCC(CC14)[C@](O)(CO)[C@H]2O (stereo not given in full) | 2.4 (inactive) |
| C/C=C1/CN2CC[C@]34C(=Nc5ccccc53)[C@@H]2C[C@@H]1[C@H]4C(=O)OC | 1.25 [at 91.4 µM] (inactive) |
| COc1ccc2c3c([nH]c2c1)C(C)=NCC3 | -1.61 (inactive) |
| CO[C@@H](/C=C/CC/C=C/C(=O)O)[C@@H](O)[C@H](C)/C=C(\C)[C@@H](O)[C@H](C)C(=O)CCCC1CC(=O)NC(=O)C1 | -0.29 (inactive) |
| CC1=CC2CC[C@@H]3[C@@H](C)C[C@H](C)[C@@H](C1)N23 (stereo not given in full) | 1.46 (inactive) |
| CC(=O)N[C@H]1CCN2CCC[C@H]12 | -0.609 [at 103 µM] (inactive) |
| CCC(=O)CCCCC[C@@H]1NC(=O)[C@H]2CCCCN2C(=O)[C@H]([C@@H](C)CC)NC(=O)[C@H](Cc2cn(OC)c3ccccc23)NC1=O | 1.23 (inactive) |
| c1ccc2c3c([nH]c2c1)CNCC3 | -0.939 (inactive) |
| CN1C(=O)[C@]23CC4C(C)(C)[C@@]5(C[C@@]41CN2CC[C@@]3(C)O)C(=O)Nc1c5ccc2c1OC=CC(C)(C)O2 (stereo not given in full) | -2.42 (inactive) |
| CCCCC[C@@H]1OC(=O)[C@@H](C)N(C)C(=O)[C@H](CCCCC)OC(=O)C(C)N(C)C(=O)[C@H](CCCCC)OC(=O)[C@@H](C)N(C)C(=O)[C@H](CCCCC)OC(=O)C(C)N(C)C1=O (stereo not given in full) | 8.23 (inactive) |
| CNCCc1ccc(O)cc1 | 0.585 (inactive) |
